Experimental data from the supplement of paper PMC12645437, “Orthogonal IMiD-Degron Pairs Induce Selective Protein Degradation in Cells” (ACS Chemical Biology, 2025).
The full ranking holds about 8,300 sequences; the median of “log2 fold change of degron read counts, EGFP-low vs EGFP+ sorted cells (limma voom), compound-induced degradation” is about -1.1, and the highest 2% start at about 3.2. For the sample, the highest values were picked, then their nearest neighbours and some sequences at random.

T1: CRBN, Q96SW2
T1 chain: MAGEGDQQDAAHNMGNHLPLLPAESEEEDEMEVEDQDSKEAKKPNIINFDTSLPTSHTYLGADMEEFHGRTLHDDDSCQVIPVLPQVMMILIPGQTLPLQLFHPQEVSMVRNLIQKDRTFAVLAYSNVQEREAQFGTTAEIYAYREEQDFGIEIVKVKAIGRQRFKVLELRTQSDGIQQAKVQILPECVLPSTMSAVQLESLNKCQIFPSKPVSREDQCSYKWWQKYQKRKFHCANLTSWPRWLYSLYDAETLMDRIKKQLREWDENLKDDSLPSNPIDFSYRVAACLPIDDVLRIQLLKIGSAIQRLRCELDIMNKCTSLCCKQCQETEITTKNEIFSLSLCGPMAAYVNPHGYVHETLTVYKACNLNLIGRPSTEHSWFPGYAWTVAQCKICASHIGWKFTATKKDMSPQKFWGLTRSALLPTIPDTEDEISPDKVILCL


Target: T1, CRBN, Q96SW2
Test: log2 fold change of degron read counts, EGFP-low vs EGFP+ sorted cells (limma voom), compound-induced degradation; higher = more compound-induced degradation of the degron-EGFP fusion; degrons are variants of IKZF1/3 zinc finger 2; compound dose not given here
Conditions: Jurkat, 18 h
[1] = compound: compound 19 (5-tert-butyl-thalidomide)
[2] = compound: compound 22 (5-morpholino-thalidomide)
[3] = compound: compound 33 (diphenyl IMiD analogue)
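Note: pooled lentiviral library of zinc finger degron-EGFP fusions in mCherry-positive Jurkat cells, FACS-sorted after compound exposure, with degron abundance counted by next-generation sequencing.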

Row | Sequence | log2 fold change of degron read counts [1] | log2 fold change of degron read counts [2] | log2 fold change of degron read counts [3] | log2 fold change of degron read counts (compound: thalidomide)
1 | FKCNVCGANFTQKGNLLRHIKL [46F_47K_49N_50V_52G_53A_54N_55F_67L_, Q9UKT9] | -2.45 | -2.95 | -3.12 | -2.19
2 | FICNICGAYFTQKGNLLRHIKL [46F_47I_49N_50I_52G_53A_54Y_55F_67L_, Q9UKT9] | -1.5 | 0.102 | 1.22 | 0.967
3 | FLCNVCGALFTQKGNLLRHIKL [46F_47L_49N_50V_52G_53A_54L_55F_67L_, Q9UKT9] | -2.4 | -1.93 | -0.86 | -0.854
4 | FCCEICGHNFTQKGNLLRHIKL [46F_47C_49E_50I_52G_53H_54N_55F_67L_, Q9UKT9] | -3.4 | -2.63 | -3.12 | -2.76
5 | FQCDQCGANFTQKGNLLRHIKL [46F_47Q_49D_50Q_52G_53A_54N_55F_67L_, Q9UKT9] | -2.74 | -1.96 | -2.34 | -0.263
6 | FYCNICGAIFTQKGNLLRHIKL [46F_47Y_49N_50I_52G_53A_54I_55F_67L_, Q9UKT9] | 0.725 | 1.63 | 0.601 | -0.748
7 | FQCNICGAIFTQKGNLLRHIKL [46F_47Q_49N_50I_52G_53A_54I_55F_67L_, Q9UKT9] | -0.972 | 2.07 | 2.21 | 3.81
8 | FHCNICGAIFTQKGNLLRHIKL [46F_47H_49N_50I_52G_53A_54I_55F_67L_, Q9UKT9] | -0.569 | 0.345 | -0.0029 | -0.75
9 | FTCPICGRYFTQKGNLLRHIKL [46F_47T_49P_50I_52G_53R_54Y_55F_67L_, Q9UKT9] | -0.651 | -0.614 | 0.487 | 0.782
10 | LACNQCGFLCTQKGNLLRHIKL [46L_47A_49N_50Q_52G_53F_54L_55C_67L_, Q9UKT9] | -1.52 | -2.34 | -2.08 | -1.99
11 | LICEICGFKCTQKGNLLRHIKL [46L_47I_49E_50I_52G_53F_54K_55C_67L_, Q9UKT9] | 0.236 | 1.62 | 0.617 | 2.72
12 | LACEICGFKCTQKGNLLRHIKL [46L_47A_49E_50I_52G_53F_54K_55C_67L_, Q9UKT9] | 3.4 | 1.5 | -1.07 | 0.917
13 | LLCEICGFKCTQKGNLLRHIKL [46L_47L_49E_50I_52G_53F_54K_55C_67L_, Q9UKT9] | 0.0968 | -1.51 | -0.463 | 1.96
14 | LDCEICGFKCTQKGNLLRHIKL [46L_47D_49E_50I_52G_53F_54K_55C_67L_, Q9UKT9] | -0.859 | -1.7 | -1.79 | -0.369
15 | LTCEICGFKCTQKGNLLRHIKL [46L_47T_49E_50I_52G_53F_54K_55C_67L_, Q9UKT9] | 0.899 | 1.56 | -0.216 | 2.39
16 | LECEICGFKCTQKGNLLRHIKL [46L_47E_49E_50I_52G_53F_54K_55C_67L_, Q9UKT9] | -0.0668 | -1.67 | -0.528 | 2.53
17 | LWCEICGFKCTQKGNLLRHIKL [46L_47W_49E_50I_52G_53F_54K_55C_67L_, Q9UKT9] | 3.29 | 3.25 | 1.64 | 1.24
18 | LYCEICGFKCTQKGNLLRHIKL [46L_47Y_49E_50I_52G_53F_54K_55C_67L_, Q9UKT9] | 3.6 | 3.16 | 1.42 | 1.42
19 | LSCEICGFKCTQKGNLLRHIKL [46L_47S_49E_50I_52G_53F_54K_55C_67L_, Q9UKT9] | 2.27 | 1.7 | -0.728 | 1.09
20 | LCCEICGFKCTQKGNLLRHIKL [46L_47C_49E_50I_52G_53F_54K_55C_67L_, Q9UKT9] | 2 | 1.83 | -0.183 | 2.48
21 | LFCEICGFKCTQKGNLLRHIKL [46L_47F_49E_50I_52G_53F_54K_55C_67L_, Q9UKT9] | 3.22 | 3.15 | 0.657 | 1.64
22 | LQCEICGFKCTQKGNLLRHIKL [46L_47Q_49E_50I_52G_53F_54K_55C_67L_, Q9UKT9] | 0.755 | 1.87 | 0.3 | 3.27
23 | FLCPVCGAHFTQKGNLLRHIKL [46F_47L_49P_50V_52G_53A_54H_55F_67L_, Q9UKT9] | -0.298 | -0.793 | 1.34 | 0.943
24 | LVCEICGFPCTQKGNLLRHIKL [46L_47V_49E_50I_52G_53F_54P_55C_67L_, Q9UKT9] | -1.74 | -0.966 | -1.5 | -0.424
25 | FVCPICGRIFTQKGNLLRHIKL [46F_47V_49P_50I_52G_53R_54I_55F_67L_, Q9UKT9] | -1.17 | -0.629 | 1.04 | 1.32
26 | FQCPICGHTFTQKGNLLRHIKL [46F_47Q_49P_50I_52G_53H_54T_55F_67L_, Q9UKT9] | -2.53 | -2.01 | -1.64 | 0.116
27 | FRCEVCGANFTQKGNLLRHIKL [46F_47R_49E_50V_52G_53A_54N_55F_67L_, Q9UKT9] | -1.19 | -1.18 | 1.07 | 0.852
28 | FHCPVCGADFTQKGNLLRHIKL [46F_47H_49P_50V_52G_53A_54D_55F_67L_, Q9UKT9] | -0.685 | -1.25 | 0.492 | -1.46
